# Laboratory results: PubChem BioAssay AID1347428 (National Center for Advancing Translational Sciences (NCATS), 2020)
# Hit rate of the full screen: of about 91,000 compounds, about 290 (0.32%) were called active. Inconclusive results (about 7%) are left out. This excerpt belongs to a sample that is enriched for actives. A number with no mark means an inactive call. Calls follow the shape of the dose curve; as a rule, active = well fitted inhibition curve with a large enough effect; inconclusive = small, poorly fitted or top-dose-only effect; inactive = no such curve, though single readings can be large or run the other way.
# Target: Single-stranded DNA cytosine deaminase (Homo sapiens) (UniProt Q9GZX7)
# Sequence (Q9GZX7 whole entry, looked up): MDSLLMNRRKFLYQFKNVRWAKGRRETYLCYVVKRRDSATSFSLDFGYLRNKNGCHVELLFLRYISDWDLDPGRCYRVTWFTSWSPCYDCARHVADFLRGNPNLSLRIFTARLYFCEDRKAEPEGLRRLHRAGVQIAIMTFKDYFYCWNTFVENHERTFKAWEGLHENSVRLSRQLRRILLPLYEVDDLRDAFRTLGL
# Assay: Primary qHTS assay for inhibitors of Activation Induced Cytidine Deaminase (AID): AID signal; also: nearly all actives have a fitted effect of over 25% in size
# Conditions: AID deamination FRET fluorescence, UDG-coupled, 4 h; series mostly up to 115 µM; activity change, negative = inhibition: at the top concentration
# Excerpt: Assay Provider (PI) Patricia Gearhart Ph.D.
# National Institute on Aging
# National Institute of Health (NIH), Bethesda, MD
# Assay Provider (PI) Rahul Kohli Ph.D.
# Perelman School of Medicine
# University of Pennsylvania, Philadelphia, PA
# Activation-Induced Deaminase (AID) is a cytosine deaminase which converts cytosine into uracil within stretches of ssDNA. The presence of uracil in DNA initiates a cascade of mutagenic DNA repair to introduce point mutations and DNA double strand breaks. Specific targeting of AID to the immunoglobulin heavy chain loci (Igh) promotes mutagenesis in the antibody variable region for somatic hypermutation (SHM) or switch regions leading to class switch recombination (CSR). However, AID also plays a role in accumulating unnecessary mutations across the genome. Mis-targeting of AID results in the initiation of tumor development and leads to greater drug resistance among cancer cells when continually expressed. To identify an AID inhibitor, a small molecule library will be screened in collaboration with NCATS core facility at NIH. To confirm biological function, inhibitors will be examined in an in vitro murine B-cell activation assay and subsequent secondary validation screens. Top molecules will be further screened to identify inhibitory efficacy against a wild type primary splenocytes assay. Using these approaches, we hope to identify a small molecule with great efficacy and low toxicity for use as a molecular probe to further characterize AID's intricacies, or even as a therapeutic.
# A FRET based analysis of cytosine deamination, was developed to identify potential inhibitors of AID catalytic activity. This screen has two signal output, Read 1 evaluates the AID inhibition response. The second readout (Read 2) evaluates UDG response and is uses as a counterscreen to exclude false positive inhibitors. Inhibition in AID and inactivity in the UDG signal is the desired outcome for this assay.
# SEQUENCE No. (e.g., 1, 2, 3, etc.); […] (e.g., Cells, Incubation, Reagent, etc.); VALUE; DESCRIPTION
# 1a; Reagent; 3 uL; [4/3x] 1 uM AID/2.67 U/mL UDG
# 1b; Reagent; 3 uL; 2 U/mL UDG
# 1c; Reagent; 3 uL; 1 uM AID
# 2a; Compound; 46 nL; Follow-up plates (0.64 uM - 10 mM)
# 2b; Control; 46 nL; ATA ([…] - 10 mM)
# 3; Time; 10 min; incubation at room temperature
# 5; Time; 4 hr; incubation at room temperature
# 6; Reagent; 4 uL; [2x] 250 mM NaOH
# 7; Time; 15 sec; centrifuge at 1000 rpm
# 8; Time; 30 min; incubation at room temperature
# 9a; Detection; fluorescence (Read 1: AID); EnVision (PerkinElmer) plate reader, 540 excitation and 590 emission filters
# 9b; Detection; fluorescence (Read 2: UDG); EnVision (PerkinElmer) plate reader, 560 excitation and 665 emission filters
# NOTES (numbers refer to sequence above)
# 1a; Reagents were dispensed in a medium-binding black solid-bottom Greiner plates (789176F) using a BioRptr liquid dispenser. Dispense 3 uL of [4/3x] 1 uM AID (provided by Kohli lab) and [4/3x] 2 U/mL UDG (NEB M0280L) into columns 1, 2, 5 to 48.
# 1b; Dispense 3 uL of [4/3x] 2 U/mL UDG into column 3.
# 1c; Dispense 3 uL of [4/3x] 1 uM AID into column 4.
# 2a; Compound (7-points [uM] (0.64; 3.2; 16; 80; 400; 2,000; 10,000; 20,000) double pin-transferred (Dip Factor = 2) using the Kalypsys (Wako USA) pintool equipped with a 1536 pinhead for a final concentration range of 7.32 nM - 114 uM.
# 2b; 10 mM Aurintricarboxylic Acid (Sigma A1895) (ATA, 8-point, n = 2, 1:2.5 dilution in column 2) double pin-transferred (Dip Factor = 2) using the Kalypsys (Wako USA) pintool equipped with a 1536 pinhead for a [final] range of 186 nM - 114 uM.
# 3; Room temperature incubation.
# 4; Dispense 1 uL of substrate mixture from the Kohli lab [4x] […] DJC20 and [4x] 250 nM DJC23 into columns 1 to 48 .
# 5; Room temperature incubation.
# 6; Dispense 4 uL of substrate mixture [2x] 250 mM NaOH into columns 1 to 48.
# 7; Centrifugation step to remove bubbles.
# 8; Room temperature incubation
# 9a; Fluorescence signal (column label AID) was read using the EnVision plate reader. […]
# % is scaled to controls: 0 for no effect and ±100 for the full control effect; potency is read from the fitted curve at half-maximal effect.
SMILES,"activity change, negative = inhibition [%]",Potency
Cc1cc(Br)cc(C)c1O,2.69,–
Cc1ccccc1/C=C1\CCc2ccccc2C1=O,-12.2,–
C[N+](C)(CCCCCC[N+](C)(C)CCCN1C(=O)c2cccc3cccc(c23)C1=O)CCCN1C(=O)c2cccc3cccc(c23)C1=O,–,4.47 µM (active)
CCCCCOC(=O)CSc1nc2c(c(=O)[nH]c(=O)n2C)n1CCC,-11.6,–
CCCn1c2ccccc2c2cnn(CC(=O)N3CCCC(C(=O)OCC)C3)c(=O)c21 (stereo not drawn),-20.2,–
Cc1ccccc1NC(=O)CSC1=C(C#N)C(c2ccccc2F)CC(=O)N1 (stereo not drawn),-9.28,–
Cc1cccc(C)c1-n1ncc(C(=O)NCCCN2CCCCC2)c1C1CCN(C(=O)OC(C)(C)C)CC1,-19.3,–
Cc1c(C)n(Cc2ccc(Cl)cc2)c2ccc(C(=O)N3CCN(c4ccccc4F)CC3)cc12,-18.3,–
CCn1c(CNC(=O)C23CC4CC(CC(C4)C2)C3)nnc1SCC(=O)Nc1ccc(OC)cc1,-13.2,–
COc1ccc(-c2csc(N)c2C#N)cc1,28.9,–
COc1ccccc1N1CCN(CCCNC(=O)c2cnn(-c3ccccc3Cl)c2C2CCN(C(=O)OC(C)(C)C)CC2)CC1,-26.5,–
CCC/C=N/NC(=O)c1ccc(C)cc1C,-3.8,–
COC(=O)c1ccc(C(=O)OC(C)C(=O)C23CC4CC(CC(C4)C2)C3)cc1 (stereo not drawn),-5.4,–
O=C(CCCCC(=O)OCC(=O)c1ccc(Br)cc1)OCC(=O)c1ccc(Br)cc1,19.4,–
Cc1cc2c(cc1C)NC(CC(=O)Nc1ccc(C(F)(F)F)cc1)C(=O)N2 (stereo not drawn),5.04,–
COc1ccc(-c2cc3c(=O)n(CC(=O)NCc4cccc(Br)c4)ncn3n2)cc1,-2.07,–
CCn1ccc(C(=O)Nn2c(C)nc3sc4c(c3c2=O)CCC(C)C4)n1 (stereo not drawn),1.64,–
COc1ccc(S(=O)(=O)N2CCc3c(c(-c4nnc(SC)n4C)nn3C)C2)cc1,-13.2,–
COc1ccc(CNC(=O)/C=C/c2ccc(C)cc2)cc1,-7.12,–
COC(=O)c1ccc(NC(=O)c2noc3c2COc2ccc(C)cc2-3)cc1,1.38,–
CCCCn1nc(C(=O)Nc2cccc(C(=O)NC3CC3)c2)c2ccccc2c1=O,0.862,–
O=C1CCCc2nccc(-c3ccc(Cl)cc3)c21,-2.16,–
O=C(NCCc1ccc(C(F)(F)F)cc1)c1ccccn1,-1.76,–
O=[N+]([O-])c1ccc2nc(Cl)ccc2c1,20,–
O=C(CSc1nc2c(c(=O)n1CCc1ccccc1)SCC2)Nc1cccc2ccccc12,-4.61,–
O=C(NC(CCCc1ccccc1)c1ccccc1)c1ccc[n+]([O-])c1 (stereo not drawn),-7.86,–
CN(CCOc1ccc(Br)cc1)C(=O)CSc1nnnn1C,-1.3,–

SMILES,"activity change, negative = inhibition [%]",Potency
Cc1ccc(-n2c(=O)c3sccc3n(CC(=O)N3CCCCC3C)c2=O)cc1C (stereo not drawn),-1.29,–
Cn1c(=O)n(Cc2ccccc2)c(=O)c2c1nc(NCc1ccccc1)n2Cc1ccccc1,-8.97,–
COc1ccccc1-c1cc(=O)c2cc(C)ccc2o1,-7.1,–
Cc1ccc(-c2cc3ccccc3n2C)cc1,39.1,–
O=C(NC/C(=N/NC(=O)c1cccnc1)c1ccccc1)c1ccccc1,-6.31,–
COc1ccc(C(=O)/C(C#N)=C\c2ccccc2C(F)(F)F)cc1,-17.9,–
CN(Cc1cccc(C(F)(F)F)c1)C1CCN(C(=O)c2cncc(Br)c2)CC1,4.19,–
Cc1noc(C)c1COc1cccc(C(=O)Nc2ccc(S(=O)(=O)NCc3ccco3)cc2)c1,-5.53,–
C=CCn1c(SCC(=O)Nc2ccccc2)nc2c1c(=O)n(C)c(=O)n2C,-4.76,–
O=C(CCC1CCCC1)NCc1ccncc1,-3.62,–
CCCCCCCCS(=O)(=O)CCCCCCC(=O)O,-5.95,–
Nc1nnnn1Cc1nnc(SCc2ccc(F)cc2)n1-c1ccccc1,-7.07,–
Cc1ccc(NC(=O)Cn2c(=O)c3c(ncn3CC(C)C)n(CC(C)C)c2=O)cc1F,-19.2,–
Cc1ccc(Nc2c3c(nc4ccccc24)CCC3)cc1,-5.61,–
CCn1nc(C)cc1-c1nn2c(-c3cccc(Cl)c3Cl)nnc2s1,-5.05,–
COc1ccccc1CN1CCC(CNC(=O)c2cnn(-c3cccc(Cl)c3)c2C2CCN(C(=O)OC(C)(C)C)CC2)CC1,–,44.7 µM (active)
COc1ccccc1Nc1c2c(nc3ccc(NC(=O)/C=C/c4cc(OC)c(OC)c(OC)c4)cc13)CCCC2,–,44.7 µM (active)
CCOC(=O)C1=C(CN(CCOC)Cc2ccco2)NC(=O)NC1c1cccc(OC)c1OC (stereo not drawn),-4.9,–
CSc1ccc(C)c(C(=O)NCC2CC2)c1,-3.38,–
CCCCNC(=O)CSc1c2c(nc3cc(Cl)ccc13)CCCC2,-17.5,–
Cc1cc2nc(CSc3nc4ccc(NC(=O)CCC5CCCC5)cc4s3)cc(=O)n2o1,6.43,–
COC(=O)Cc1c(C)c2ccc(OCc3cccc(Cl)c3)cc2oc1=O,-4.26,–
N#C/C(=C/c1cccc([N+](=O)[O-])c1)c1ccc(C(F)(F)F)cn1,-16.6,–
CCCn1c2ccccc2c2cnn(CC(=O)N(CC)c3cc(C)ccc3C)c(=O)c21,–,35.5 µM (active)
O=C(Nc1ccc(C(F)(F)C(F)(F)C(F)(F)F)oc1=O)c1ccccc1,-2.06,–
Cc1cc(C(C)(C)C)cc(C)c1CS(=O)Cc1ccc(F)cc1 (stereo not drawn),-27.6,–
